# Shown are actives, neighbours in structure and some others; about 10% of the full set was active somewhere.
# CtBP-E1A inh: inhibitors of CtBP/E1A interaction | AlphaScreen GST-E1A/His-CtBP binding, 1536-well; hits give low values | activity change, % (concentration not given with the values) | 340,000 compounds, 0.49% hits; in the data active = activity change below about -65%; inconclusive = mostly about -30% to -63%; also: % is scaled to controls: 0 for no effect and ±100 for the full control effect
#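 In 5 uL wells, 23 nL compound meets equimolar GST-E1A and His-CtBP (5X stock 125 nM each) for 2 h, 37 °C. Beads (5X, 50 ug/mL) then 1 h, 37 °C, dark.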
# G9a block: blocks human histone lysine methyltransferase G9a. Q96KQ7. G9a H3K9 monomethylation, AlphaScreen, 2 h. Potency, µM (highest dose often 102 µM), for inactives: at the top dose activity, negative = inhibition, usual class: inhibitors. 350,000 compounds, 8.8% hits. AID 504332; also: potency is read from the fitted curve at half-maximal effect; % is scaled to controls: 0 for no effect and ±100 for the full control effect; nearly all actives have a fitted effect of over 75% in size
#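 Methyltransferase reactions run at room temperature for 2 h (20 nM enzyme, 500 nM biotin-H3K9 peptide, 20 uM SAM) after a 15 min compound preincubation; product detected by AlphaScreen beads and anti-H3K9me1 antibody.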
# Six1-Eya2 blk: Six1/Eya2 interaction inhibition. Q15475+O00167. AlphaScreen GST-Six1/His-Eya2 binding, biochemical; hits give low values. activity change, % (test concentration not listed). 360,000 compounds, 0.56% hits. AID 651725; in the data active = activity change below about -65%; inconclusive = mostly about -30% to -63%; also: % is scaled to controls: 0 for no effect and ±100 for the full control effect
#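 Six1/Eya2 binding was read as AlphaScreen signal after compounds were pinned into GST-Six1 plus His-tagged Eya2 (5X stock 250/500 nM) in pH 8.0 Tris/NaCl/TCEP buffer, beads added, then incubated 1 h, 37 C, dark.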
# BAZ2B block: blocks human BAZ2B. AlphaScreen BAZ2B-H3K14Ac peptide displacement. AID 504333. 360,000 compounds, 4.4% hits. Q9UIF8. Potency, µM (doses to about 114 µM), for inactives: at the top dose activity change, negative = inhibition, most hits filed as inhibitors; also: potency is read from the fitted curve at half-maximal effect; % is scaled to controls: 0 for no effect and ±100 for the full control effect; nearly all actives have a fitted effect of over 60% in size
#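 In this displacement format the biotinylated H3(5-23) peptide acetylated at Lys14 serves as ligand at 50 nM, with BAZ2B at 50 nM in PBS pH 7.4 containing 0.01% Tween-20. Donor and acceptor beads are 10 ug/mL final.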
# JMJD2A Tudor inh: inhibitors of human JMJD2A Tudor domain. AlphaScreen JMJD2A-Tudor / H3K4me3 peptide binding. Potency, µM (top dose mostly 114 µM), without a hit: top-dose activity change, negative = inhibition, hits mostly inhibitors. 390,000 compounds, 4.4% hits; also: potency is read from the fitted curve at half-maximal effect; % is scaled to controls: 0 for no effect and ±100 for the full control effect; nearly all actives have a fitted effect of over 50% in size
# HP1b binding inh: inhibitors of HP1-beta chromodomain binding to methylated histone tails; Potency, µM (highest dose often 114 µM), without a hit: top-dose activity change, negative = inhibition, hits mostly inhibitors; 390,000 compounds, 0.56% hits; AlphaScreen HP1-beta / biotin-H3K9me3 peptide binding; AID 540317; also: potency is read from the fitted curve at half-maximal effect; nearly all actives have a fitted effect of over 70% in size
#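 Compound inhibition of the preformed complex between 50 nM HP1-beta and 50 nM biotinylated H3K9me3 peptide was read by AlphaScreen. Buffer was PBS pH 7.4 with 0.01% Tween-20. Incubations ran 30 min at room temperature, with 10 ug/mL donor/acceptor beads.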
# An asterisk follows results filed as active; u = inconclusive; x = no result given; ! = not active in a repeat; [ ] = dose if it differs, or a comment. Unless noted, calls follow the shape of the dose curve; as a rule, active = well fitted inhibition curve with a large enough effect; inconclusive = small, poorly fitted or top-dose-only effect; inactive = no such curve, though single readings can be large or run the other way.
SMILES,CtBP-E1A inh,G9a block,Six1-Eya2 blk,BAZ2B block,JMJD2A Tudor inh,HP1b binding inh
CC(/C=C1\SC(=S)N(CCCC(=O)Nc2ccc(C(=O)O)c(O)c2)C1=O)=C\c1ccccc1,u,u,-16,u,40µM*,u
Cc1ccc2nc(CSc3nnc(NC(=O)COc4ccccc4F)s3)cc(=O)n2c1,x,18%[59 µM],x,8%,-10%,15%[57 µM]
COc1ccc(-c2csc(Cc3nnc(N4CCOCC4)n3-c3ccccc3)n2)cc1OC,-3,u,-3,u,63µM*,11%
Cc1oc2c(C)c3oc(=O)c(CC(=O)N4CCCCC4)c(C)c3cc2c1C,x,-6%[59 µM],x,-4%,-18%,34%
C=CCOc1cccc(C2/C(=C(/O)c3ccccc3)C(=O)C(=O)N2CCN2CCOCC2)c1 (stereo unspecified),6,u,4,u,79µM*,12%
Cc1[nH]c(=S)[nH]c(=O)c1CCCO,4,71µM*,4,-16%,-7%,24%
O=C(C1=C(O)/C(=C/c2ccc(O)cc2)CCC1)C(F)(F)F,-2,10µM*,3,-33%,-30%,25%
COc1ccc(S(=O)(=O)N2CCOCC2)cc1C(=O)NCC(c1ccco1)N1CCCC1 (stereo unspecified),-4,0%[12.7 µM],2,-3%,-14%,40%
Cn1c(SCC(=O)NNC(=O)Cc2ccccc2)nc2ccccc2c1=O,x,16%,-20,-7%,22µM*,-11%
COc1cc(CN2CCNC(=O)C2CC(=O)N(C)CCC2CCOCC2)cc(OC)c1 (stereo unspecified),-17,-2%[0.501 µM],1,-8%,u,22%
O=C(CSc1nc2c(c(=O)[nH]1)CCC2)Nc1ccccc1C(F)(F)F,x,-33%[59 µM],x,-11%,-17%,1%
C[n+]1cccc(CNC(=O)/C=N/O)c1,5,40µM*,2,56µM*,u,10%
COC(=O)C1=C(C)NC(C)=C(C(=O)OC)C1c1ccc(-c2cccc(Cl)c2Cl)o1,20,-18%[59 µM],12,-2%,-11%,34%
CCN(C(=O)Cc1c(C(=O)O)c(C)cn1C)c1cccc(Cl)c1,x,3%[59 µM],x,-4%,-1%,19%
Cc1c(I)c(=O)n(-c2ccccc2)n1C,x,31%[59 µM],x,x,x,x
CCn1c(=O)n(-c2ccc3c(c2)OCO3)c2nc(-c3cc(OC)ccc3OC)nc(C(N)=O)c21,x,19%[59 µM],x,u,-20%,17%
CCc1ccc(OCC(=O)NN2Cc3ccccc3C2=N)cc1,-2,45µM*,1,-13%,1%,20%
CCOC(=O)NC1(NC(C)C)Oc2ccccc2O1,-1,10µM*,-10,7%,7%[11.4 µM],-24%
CC(C)c1nnc(NC(=O)c2nc(S(=O)(=O)Cc3ccccc3)ncc2Cl)s1,1,8.9µM*,-17,50µM*!,-25%,4%[57 µM]
S=c1[nH]nc(Cc2ccccc2)n1-c1cccc2ccccc12,3,10µM*,-7,-32%,25µM*,6%
Cc1cc(C)c(OCCCNCc2ccccc2)c(Br)c1,x,13µM*,4,50µM*,25µM*,u
Cc1ccc(NNC(=O)CCc2ccccc2)c(C)c1,-4,32µM*,9,-5%,2%,29%
COC(=O)[C@@]1(Cc2ccc(OC)cc2)[C@H]2c3cc(C(=O)N4CCCC4)n(Cc4cc(C)n(C)n4)c3C[C@H]2CN1C(=O)c1ccccc1,-12,x,-7,x,x,x
COc1cc(=O)n(C)c2c(OCC3OC(C)(C)OC3(C)C)cccc12 (stereo unspecified),-26,27%,0,-12%,-30%,4%
C=CCOc1ccccc1CN1CCSCC1,-1,u,-3,56µM*,6.3µM*,u
SMILES,CtBP-E1A inh,G9a block,Six1-Eya2 blk,BAZ2B block,JMJD2A Tudor inh,HP1b binding inh
CCNc1ccc(S(N)(=O)=O)cc1[N+](=O)[O-],12,3.5µM*,-5,-6%,0%,-1%
O=c1c2sc3ccccc3c2n(Cc2cccc(Cl)c2)c(=O)n1Cc1ccccc1,x,0%[59 µM],x,1%,-6%,39%
COc1ccc(C(=O)Oc2cc(C)[nH]c(=O)c2[N+](=O)[O-])cc1,1,-16%,2,-2%,-32%,19%
Cc1cccc(CCN2CCC(C(=O)c3ccc(NS(C)(=O)=O)cc3)CC2)n1,x,-6%[59 µM],x,u,x,x
Cc1ccc2nc(NCc3ccco3)c(C=NCc3ccco3)c(=O)n2c1,-13,3%[59 µM],1,50µM*,1%,31%
Fc1cccc(-c2nnn3c2nc(NCc2ccc4c(c2)OCO4)c2ccccc23)c1,x,-19%[59 µM],x,-1%,-1%,22%
Cc1cc2c(s1)c1cnn(Cc3c(F)cccc3F)c(=O)c1n2C,x,x,x,x,-18%,x
COc1ccc(C2c3cc(OC)c(OC)cc3CC(=O)N2c2ccc(C)cc2)cc1 (stereo unspecified),x,-27%[59 µM],x,-27%,-29%,13%
COc1ccc(C2=NN(C(=O)CSc3nc4ncc(Cl)cc4[nH]3)C(c3ccco3)C2)cc1 (stereo unspecified),-8,56µM*,-16,-35%,-26%,12%
CCOc1ccc(C2c3c(oc4ccccc4c3=O)C(=O)N2CCCN2CCOCC2)cc1 (stereo unspecified),1,u,-2,-27%,-4%,31%
FC(F)(F)c1ccccc1NC(=S)Nn1cnnc1,7,7.1µM*,14,-17%,-29%,u
CCCCCCCC#Cc1ccccc1/C=N/S(=O)c1ccc(C)cc1 (stereo unspecified),x,0.79µM*,17,25%,8.9µM*,171%
CC(=O)OCC(NC(=O)C(CCCCNC(=O)OCc1ccccc1)NC(=O)OC(C)(C)C)C1OC(n2cc(C)c(=O)[nH]c2=O)C(OC(C)=O)C1OC(C)=O (stereo unspecified),x,x,x,x,-2%,29%
CCCSC(=S)c1c(C)[nH]n(-c2ccccc2)c1=O,-1,x,-10,u,u,u
Cc1ccc(NC(=O)c2ccc(F)cc2F)cc1,3,x,7,x,-1%,33%
COCCn1nnnc1C(c1cccc(C#N)c1)N1CCCCCC1 (stereo unspecified),-1,45µM*,10,u,-18%,27%
CCOC(=O)Cc1csc(NC(=O)CSc2nc(C)cc(C)n2)n1,1,x,-4,x,-13%,17%
CCOC(=O)c1c(-c2cccs2)csc1N,-8,50µM*,-4,-38%,-35%,u
CCOC(=O)Nc1ccc(S(=O)(=O)Nc2cc(C)on2)cc1,-7,11%[12.7 µM],-2,5%,-14%,31%
CCCn1cnc2cc(NCc3ccccn3)ccc21,-10,10µM*,-10,50µM*,56µM*,1%
Cc1ccc(NC(=O)c2nnn(Cc3cccc(C(F)(F)F)c3)c2N)c(C)c1,x,9%[59 µM],x,4%,-7%,36%

# High-throughput results deposited in PubChem BioAssay by National Center for Advancing Translational Sciences (NCATS).
